Tau fibril FP: qHTS for Inhibitors of Tau Fibril Formation, Fluorescence Polarization | K18 P301L tau heparin fibrillization, Alexa594 FP, 6 h | Potency, µM (series often up to 57.7 µM), without a hit: at the top dose activity, negative = inhibition, most hits filed as inhibitors | actives 0.39% (n = 280,000) | AID 1468, 2008; note: potency is the fitted concentration of half-maximal effect; nearly all actives have a fitted effect of over 55% in size
Target sequence (P10636 561-689 P618L limits assumed): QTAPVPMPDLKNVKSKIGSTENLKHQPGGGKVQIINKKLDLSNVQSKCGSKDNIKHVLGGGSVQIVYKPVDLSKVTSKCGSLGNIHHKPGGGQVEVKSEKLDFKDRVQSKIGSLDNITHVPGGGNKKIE
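Recombinant K18 P301L […], labeled with Alexa 594 at 0.24 uM over 15 uM unlabeled; heparin inducer 20 uM final; 37 C, 6 hr; FP endpoint.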
Tau fluor cs: Counterscreen qHTS for Inhibitors of Tau Fibril Formation, Fluorescence Polarization | actives 0.93% (n = 280,000) | Potency, µM (titrated, usually from 57.7 µM), without a hit: top-dose activity change, negative = decrease | tau K18 P301L Alexa594 fluorescence, heparin fibrillization; note: potency is the fitted concentration of half-maximal effect; nearly all actives have a fitted effect of over 55% in size
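Human tau K18 P301L (15 uM unlabeled, 0.24 uM Alexa 594-labeled) in 100 mM sodium acetate pH 7 with 20 uM heparin, 6 hr at 37 C. ThT 30 uM added, 1 hr ambient; Alexa 594 FP and total fluorescence read at 555/632 nm.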
Sfp inh: qHTS Assay for Inhibitors of Bacillus subtilis Sfp phosphopantetheinyl transferase (PPTase). 4'-phosphopantetheinyl transferase ffp (Bacillus subtilis), Q9F4F7. Biochemical Sfp PPTase activity, qHTS. Potency, µM, inactives show largest response in the series, negative = inhibition, hits mostly inhibitors. actives 3.5% (n = 310,000). AID 1490, 2009;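 note: the enzyme is Sfp with the accession as filed and its product quenches rhodamine fluorescence; potency is the fitted concentration of half-maximal effect; 0% = enzyme reaction without inhibitor and -100% = no enzyme wells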
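Fluorescence-quenching assay: 15 nM Sfp-PPTase preincubated 15 min at room temperature with compound, then 5 uM rhodamine-CoA and 12.5 uM BHQ-2-labelled YbbR peptide added. Fluorescence (ex 525/em 598 nm) read at start and after 30 min; difference gives rate.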
G9a block: qHTS Assay for Inhibitors of Histone Lysine Methyltransferase G9a | G9a H3K9 monomethylation, AlphaScreen, 2 h | Histone-lysine N-methyltransferase EHMT2 (Homo sapiens), Q96KQ7 | Potency, µM (series often up to 102 µM), for the others: at the top dose activity, negative = inhibition, actives largely listed as inhibitors | actives 8.8% (n = 350,000); note: potency is the fitted concentration of half-maximal effect; nearly all actives have a fitted effect of over 75% in size
Target sequence (Q96KQ7 913-1193 limits assumed): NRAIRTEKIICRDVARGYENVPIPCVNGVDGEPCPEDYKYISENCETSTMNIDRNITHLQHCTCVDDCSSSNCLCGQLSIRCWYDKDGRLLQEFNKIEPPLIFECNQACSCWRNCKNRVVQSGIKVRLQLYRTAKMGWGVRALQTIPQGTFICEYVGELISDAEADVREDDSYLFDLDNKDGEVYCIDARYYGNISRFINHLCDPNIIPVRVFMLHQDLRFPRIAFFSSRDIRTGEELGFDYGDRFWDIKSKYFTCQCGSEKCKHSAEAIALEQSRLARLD
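Readings reflect AlphaScreen signal from monomethyl-H3K9 antibody detection. HMT at 20 nM; substrate b-H3K9 500 nM; cofactor SAM 20 uM; 2 h RT reaction; compounds tested as titrations in qHTS with 15 min preincubation.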
Tau ThT inhib: qHTS for Inhibitors of Tau Fibril Formation, Thioflavin T Binding | Microtubule-associated protein tau (Homo sapiens), P10636 | recombinant tau K18 P301L, heparin-induced fibrillization, ThT fluorescence | Potency, µM (titrated, usually from 57.4 µM), for the others: at the top dose activity, negative = inhibition, usual class: inhibitors | actives 2.1% (n = 270,000); note: potency is the fitted concentration of half-maximal effect; nearly all actives have a fitted effect of over 55% in size
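ThT emission at 510 nm, taken 1 hr after adding 30 uM dye, quantifies aggregates formed when 20 uM heparin acts on human tau K18 P301L for 6 hr at 37 C.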
Coupling enz: qHTS Assay for Inhibitors of Fructose-1,6-bisphosphate Aldolase from Giardia Lamblia: Coupling assay counterscreen | coupling enzyme system counterscreen, AmpLite Red fluorescence | activity change, negative = inhibition, % at 58.2 µM, hits read low | actives 0.67% (n = 290,000); in the data active = activity change below about -30%
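Counterscreen lacking aldolase: glyceraldehyde-3-phosphate coupling-enzyme reagent preincubated 10 min at RT with compound (at 57.5 uM final), then substrate/coupling system with AmpLite Red added; fluorescence read at 525/598 nm after 20 min RT.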
* hit, by the source's call; ? = inconclusive; / = no result given; [ ] = remark or other dose. Sampled rows, rich in hits. Any-hit rate of the full collection: about 11%. Unless noted, calls come from the whole dose curve; as a rule, active = well fitted curve in the direction sought with a large enough effect; inconclusive = small, poorly fitted or top-dose-only effect, or another doubt; inactive = no such curve, though single readings can be large; an effect the other way counts as inactive or inconclusive. Unless noted, % is set by controls: 0 for no effect and ±100 for the full control effect.

SMILES | Tau fibril FP | Tau fluor cs | Sfp inh | G9a block | Tau ThT inhib | Coupling enz
COc1ccccc1C(=O)NC(=S)NNC(=O)c1sc2ccccc2c1Cl | ? | 3.9% | 1.7% | ? | 2.6% | 7.3
COC(=O)c1ccc(NS(=O)(=O)c2ccc(Cl)cc2)o1 | 1.7% | -1.1% | 14.6% | 50.1µM* | -10.5% | 0.6
O=C(/C=C\c1ccco1)NC(=S)Nc1ccccc1O | -15.6% | ? | ? | 44.7µM* | 20µM* | -1.0
Cc1cc(Nc2ccc(Cl)cc2)nc(NCc2ccccc2)n1 | ? | 17.8µM*[quencher] | 20µM* | -15.8%[59 µM] | -17.8% | -6.0
C[n+]1ccccc1Nc1cc([N+](=O)[O-])ccc1N | / | / | -9.8% | 11.2µM* | / | -0.6
Cc1cc(C(=O)Nc2ccc(N3CCOCC3)cc2)c2ccccc2n1 | 4.1% | -19.6% | 9.1% | -31.7% | ? | -0.1
Cc1cccc(C2=NN(c3ccccc3)[C@H](CO)[C@H]2c2ccc(F)cc2)c1 | ? | 31.6µM*[quencher] | 17.8% | 278.9% | ? | -1.3
O=C(c1ccc(OC2CCN(CCO)CC2)cc1)N1CCCC1 | / | / | 6.8% | 10.9% | / | /
Cc1n[nH]c(C)c1CCCCOc1ccccc1 | 4.3% | -7.7% | 5.0% | 50.1µM* | -10.4% | -3.0
CCn1c2ccccc2c2cc(NC(=O)c3ccc(Br)o3)ccc21 | ? | ? | 11.2µM* | 11.2µM* | 12.6µM* | -6.2
COCCCn1cnc2c(c1=O)c1nc3ccccc3nc1n2-c1ccc(C)cc1 | 5.3% | 1.1% | 9.2% | 11.4% | -0.8% | 1.0
Cc1ccc(CNC(=O)C2CCN(c3nc4ccc(C)cc4[nH]3)CC2)cc1 | 4.8% | -7.6% | / | 7.1%[59 µM] | -2.2% | /
CN1C(=O)C(CC(=O)Nc2ccc(Cl)cc2)N(Cc2ccco2)C1=S (stereo not drawn) | -11.2% | -19.8% | 17.8µM* | 44.7µM* | -13.2% | 0.2
CC(=O)c1ccc(N2CCN(c3ccc(C(N)=O)cc3[N+](=O)[O-])CC2)cc1 | 4.4% | 5.6% | -5.7% | / | 5.1% | 4.7
CCCCCc1ccc(-c2cn(CCc3c[nH]c4ccccc34)nn2)cc1 | / | / | 1.5% | / | / | -1.5
O=C(O)/C=C\C(=O)NNC(=O)c1cc(-c2ccccc2)n[nH]1 | -5.7% | -10.6% | 50.1µM* | / | ? | 2.1
CC(=O)c1ccc(NC(=O)CCCCCn2nnc3ccccc3c2=O)cc1 | / | / | -6.3% | 13.1% | / | 3.1
O=C(NCCc1nc2ccccc2[nH]1)/C(=C/c1ccco1)NC(=O)c1ccc(Br)cc1 | -5.4% | -11.0% | ? | 70.8µM* | -9.3% | 2.6
CN(C(=O)c1ccncc1)c1nnc(-c2cccnc2)s1 | -4.6% | -4.1% | 17.8% | 16.2%[59 µM] | -10.0% | 0.1
Clc1cccc(-c2ccc(C=Nc3ccc(N4CCOCC4)cc3)o2)c1 | -5.2% | -20.8% | -20.4% | 3.16µM* | ? | -3.9
C/C=C/C(=O)N1CC2(CC(c3cccc(NC(=O)CCCCC)c3)=NO2)C[C@H]1C(N)=O (stereo partly drawn) | -13.6% | -9.4% | 14.1% | -0.2%[12.7 µM] | -7.5% | 0.0
Oc1ccccc1-c1nc2c3ccccc3c3ccccc3c2[nH]1 | -4.9% | 10µM*[quencher] | 6.2% | -6.0% | ? | -46.6*
CC(=O)NC(Cc1cccc(C)c1)C(=O)NC1CCN(C(=O)c2ccc([N+](=O)[O-])cc2)CC1 (stereo not drawn) | -5.5% | -6.9% | -0.5% | 27.6% | -5.4% | 1.8
CCc1ccccc1NC(=O)C1CCCN1C(=O)Nc1ccc(C)cc1 (stereo not drawn) | / | / | 4.4% | 16.3% | / | 2.0
CCOCCCNc1nc2c(C)cccn2c(=O)c1/C=C1\SC(=S)N(CC(C)C)C1=O | 1.8% | -9.3% | 11.1% | -25.3%[59 µM] | -13.5% | -0.3
SMILES | Tau fibril FP | Tau fluor cs | Sfp inh | G9a block | Tau ThT inhib | Coupling enz
COc1ccc(C2C=C3CN(C(=O)OC(C)(C)C)S(=O)(=O)C3CC2OC(=O)c2cccc(C)c2)cc1 (stereo not drawn) | / | / | 13.5% | / | / | -4.5
COc1ccccc1Cn1c(CNS(=O)(=O)c2c(C)cc(C)cc2C)nc2cccnc21 | 3.6% | -15.0% | / | 16.5%[59 µM] | -14.7% | /
O=C(CC1C(=O)NCCN1Cc1ccc(F)cc1)NCCOc1cccnc1 (stereo not drawn) | -11.5% | -3.8% | -6.8% | / | -9.1% | -10.6
Cc1ccc(S(=O)(=O)NC(C(=O)N2CCOCCOCCOCC2)C(C)C)cc1 (stereo not drawn) | / | / | 11.0% | 27.6% | / | -0.2
OCC1(Cc2ccccc2C(F)(F)F)CCN(Cc2ccccc2)CC1 | 2.9% | -10.5% | 4.7% | -6.2% | -8.4% | 0.5
Cc1ccc(S(=O)(=O)CC(=O)Nc2nc(-c3ccccc3)cs2)cc1 | -0.9% | ? | 2.5% | 25.5%[59 µM] | -4.7% | -2.1
COc1ccccc1C(=O)Nc1ccc2nc(N3CCC(C)CC3)cc(C)c2c1 | 17.7% | 7.94µM*[quencher] | / | 54.4%[59 µM] | 8.91µM* | /
S=c1[nH]nc(-c2ccncc2)n1Cc1ccco1 | 1.7% | -0.6% | 14.1µM* | 1µM* | -3.8% | 1.6
CSC(=S)NCc1cccnc1 | 1.0% | 1.9% | 12.6% | ? | -2.4% | -0.4
COc1ccc(NC(=O)CN(C)CC(=O)Nc2sc3c(c2C(N)=O)CCC3)cc1 | / | / | / | 50.1µM* | / | /
COc1cc(/C=N/n2cnn(Cc3ccccc3Cl)c2=S)cc(OC)c1OC | -12.3% | -15.7% | ? | 31.6µM* | 4.2% | 0.0
O=C1Nc2ccc(F)cc2C12Nc1ccccc1-c1nnc(SCc3ccccc3)nc1O2 (stereo not drawn) | ? | ? | -14.3% | -10.8%[0.0925 µM] | ? | -11.1
COc1ccc(C2NN=C(c3c[nH]c4ccccc34)C2O)cc1 (stereo not drawn) | / | / | 56.2µM* | 22.4µM* | / | -3.9
CCOC(=O)c1c(NC(=O)CC)sc(C(C)=O)c1C | -6.4% | -1.8% | 39.8µM* | 25.1µM* | -3.2% | 1.5
O=[N+]([O-])c1ccc(N/N=C/c2c[nH]c3ccccc23)cc1 | ? | 7.94µM*[quencher] | 7.2% | 28.4%[0.501 µM] | 3.16µM* | -1.5
COc1cc(CNc2ccc(N3CCN(C(C)=O)CC3)cc2)ccc1OCc1ccccc1 | -14.7% | ? | -27.0% | 28.2µM* | 3.98µM* | -3.7
CCOC(=O)c1c(-c2ccccc2)csc1NC(=O)c1cc(-c2ccc(F)cc2)on1 | ? | -12.2% | / | 3.98µM* | ? | /
COc1cccc(N2CCN(C(=O)c3ccc(Cn4c(=O)[nH]c5cc(OC)c(OC)cc5c4=O)cc3)CC2)c1 | -12.5% | ? | / | -44.1%[59 µM] | ? | /
c1ccc2c(Nc3ccc(N4CCOCC4)cc3)nc(N3CCOCC3)nc2c1 | / | / | -6.3% | / | / | 1.8

Compound activity deposited in PubChem by National Center for Advancing Translational Sciences (NCATS).
